Only some compounds are listed: those with a hit (about 2.2% of all), similar ones and a draw of the others.
PAX8 inh HTS – inhibitors of PAX8 transcriptional activity in RMG-I cells; inhibition, % at 12.6 µM; RMG-I TPO-luciferase reporter, SteadyGlo, 24 h; 360,000 compounds, 1.2% hits;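 active = mean replicate inhibition at least 60% with every replicate also reaching 60%; inconclusive = only one of the two criteria is met; inactive = mean below 60% and not all replicates reaching 60%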;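 note: luciferase light reporting Pax8 driven TPO promoter activity; plate controls were median of neutral control wells for no effect and mitoxantrone controls for full effect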
PGC1a acetyl inh – PGC1a acetylation modulation, inhibitor mode; inhibition, % at 15.6 µM; 350,000 compounds, 0.17% hits; U2OS PGC1a acetylation, AlphaScreen anti-acetyl-lysine; with virally co-expressed GCN5 acetyltransferase;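 active = every replicate shows inhibition of at least 40%; inconclusive = mean inhibition at least 40% but some replicate below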;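 note: 0% = neutral control wells and 100% = positive control wells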
EWS-Fli block – EWS/Fli transcriptional activity inhibition | inhibition, % at 12.6 µM | 350,000 compounds, 0.67% hits | AID 651661 | A673 NR0B1-luciferase reporter, viability-normalised;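 active = mean inhibition of at least 50% after viability correction, with every replicate also passing that limit; inconclusive = mean reaches 50% but only one of two replicates passes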;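 note: firefly luciferase signal divided by Alamar Blue viability fluorescence both relative to DMSO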
MITF TRPM1 inh – inhibitors of MITF-driven TRPM1 promoter in melanoma cells | SK-MEL-5 TRPM1 promoter luciferase, 24 h | inhibition, % at 12.5 µM | 330,000 compounds, 0.83% hits;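 active = mean inhibition across replicates of 60% or more, whatever share of single replicates reaches that level; inconclusive = some that reach 60%, reason not given; inactive = mean inhibition across replicates below 60%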
LMP1 NFkB inh – Epstein-Barr LMP1 NF-kappaB reporter inhibition. AID 504558. 350,000 compounds, 0.69% hits. LMP1-induced NF-kappaB luciferase reporter cells, luminescence. inhibition, % at 12.5 µM; in the data active = inhibition above about 41%; inconclusive = no clear call, values can overlap the other calls;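 note: 0% = neutral control wells and 100% = reference inhibitor control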
LGR2 antag – inhibitors of bursicon-induced Drosophila LGR2 receptor cAMP signaling | HEK293 LGR2, CRE-luciferase, bursicon-stimulated, 4 h | inhibition, % at 9.99 µM | 380,000 compounds, 0.35% hits | AID 720647;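 active = drop in luminescence signal, shown as inhibition above about 50% in the replicate tests, limit read from the data, passing the limit was not always enough; inconclusive = probably only some replicates passing the limit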;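 note: agonist challenge used bursicon conditioned medium at about half maximal strength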
* hit, by the source's call; u = inconclusive; x = not tested or not shown.

SMILES	PAX8 inh HTS	PGC1a acetyl inh	EWS-Fli block	MITF TRPM1 inh	LMP1 NFkB inh	LGR2 antag
CCCCc1c(-c2ccccc2OC)ncn1Cc1ccc(C)cc1	61.3*	x	35.1	x	x	26.6
O=C(N/N=C\c1ccc(-c2ccc([N+](=O)[O-])cc2)o1)c1ccc2c(c1)OCO2	x	x	x	-13.6	-22.8	-1.0
C[C@H]1COC2=C1C(=O)C(=O)c1c2ccc2c1CCCC2(C)C	x	-15.1	x	84.2*	-19.7	x
CC(C)Cc1nc2oc3c(Cl)ncnc3c2c2c1CCC2	x	6.6	58.0*	u	-2.4	-1.6
FC(F)(F)c1cc(-c2ccccc2)nc(N2CCCCC2)n1	x	-2.8	x	0.3	-11.0	9.2
CN(C)C(=O)c1cccc(-c2ccc3c(c2)[C@H]2[C@H](CCN2C(=O)C2CC2)[C@@H](CO)N3)c1	8.4	8.0	6.5	x	x	3.6
COc1ccccc1S(=O)(=O)N(C)C[C@@H]1Oc2cc(C#CCC3CCCC3)ccc2S(=O)(=O)N([C@H](C)CO)C[C@@H]1C	64.1*	-20.5	27.8	x	x	23.1
C[C@H](O)C#Cc1cnc2c(c1)C(=O)N([C@H](C)CO)C[C@H](C)[C@H](CN(C)C(=O)Cc1ccncc1)O2	-1.9	11.1	-4.5	x	x	-2.9
C[C@@H]1CN([C@@H](C)CO)C(=O)c2c(c3ccccc3n2C)-c2ccccc2CO[C@@H]1CN(C)S(=O)(=O)c1ccsc1	-11.1	-24.0	0.2	x	x	4.8
COCC(=O)Nc1ccc2c(c1)OC[C@@H](C)N(C(=O)c1ccccc1)C[C@@H](C)[C@H](OC)CN(C)C2=O	x	0.4	1.9	x	x	5.9
CCOC(=O)/C(C#N)=C/c1ccc(OC(=O)c2ccccn2)cc1	0.4	0.9	9.9	-11.0	-1.3	-12.1
CC1=CC(C)(C)N(S(=O)(=O)c2ccc(C)cc2)c2ccccc21	x	-26.8	x	26.9	11.2	x
CC(=O)/C=C1/C(=O)Nc2ccccc21	16.9	x	27.8	27.8	6.8	-22.3
C[C@H](CO)N1C[C@H](C)[C@@H](CN(C)C(=O)c2cccc(F)c2)Oc2ncc(-c3ccccc3)cc2C1=O	x	-28.2	12.2	x	x	-8.4
CC(=O)O[C@H]1C(=O)[C@]2(C)[C@H]([C@H](OC(=O)c3ccccc3)[C@]3(O)C[C@H](OC(=O)[C@H](O)[C@@H](NC(=O)c4ccccc4)c4ccccc4)C(C)=C1C3(C)C)[C@]1(OC(C)=O)CO[C@@H]1C[C@@H]2O	40.4	-15.0	61.2*	29.8	13.2	3.5
C[C@H]1CN([C@@H](C)CO)C(=O)c2cccc(NC(=O)Nc3ccc4c(c3)OCO4)c2O[C@@H]1CN(C)Cc1ccncc1	-79.8	25.7	-27.0	x	x	-44.7
CN(C)C(=O)c1ccc(-c2ccc([C@H]3[C@@H](C#N)N(S(C)(=O)=O)[C@H]3CO)cc2)cc1	-2.7	7.6	-15.3	x	x	4.1
COc1ccc(C#Cc2ccc3c(c2)c(=O)c2ccccc2n3C)cc1	-10.9	1.9	39.9	3.6	-9.8	-18.4
O=C(/C=C/Nc1ccc(F)cc1Br)c1ccccc1	14.5	4.3	x	57.6	48.4*	93.6*
CCOC(=O)c1c(C)[nH]c(C(=O)N/N=C\c2ccccc2O)c1C	-52.4	-7.4	-64.8	18.6	52.2*	-33.9
CC(C)[C@H](CO)Nc1nc(NCc2ccc(S(N)(=O)=O)cc2)c2ncn(C(C)C)c2n1	68.7*	2.9	12.2	18.7	-26.2	52.5*
O=C(O)C1C2CC3OC(=O)C1C3C2 (centres undefined)	1.0	61.8*	3.4	6.9	-2.2	-11.3
C[C@H](CO)N1C[C@H](C)[C@H](CN(C)C(=O)Nc2cccc3ccccc23)OCCCC[C@H](C)Oc2ccc(NC(=O)NC3CCCCC3)cc2C1=O	28.2	3.1	23.6	x	x	60.0*
COc1ccc(-n2ncc3c(N(C)C4CCCCC4)ncnc32)cc1	-33.8	0.2	77.5*	58.8	51.6*	93.6*
N#CC(C#N)=C1C=CC=CN1/C(=C\c1ccco1)C(=O)c1ccc(Br)cc1	102.4*	x	x	85.2*	-21.2	22.8
SMILES	PAX8 inh HTS	PGC1a acetyl inh	EWS-Fli block	MITF TRPM1 inh	LMP1 NFkB inh	LGR2 antag
COc1ccc(C(=O)/C(C#N)=N/Nc2cccc([N+](=O)[O-])c2)cc1	30.5	-8.8	62.0*	12.3	14.9	-17.7
CCNC(=O)c1cccc(NC(=O)c2cc(C3CC3)nc3c2cnn3C(C)C)c1	x	-24.3	11.0	4.9	-0.7	15.0
COc1ccc(NC(=O)Nc2ccc3c(c2)C(=O)N([C@@H](C)CO)C[C@@H](C)[C@@H](CN(C)C(=O)NC2CCCCC2)OCCCC[C@@H](C)O3)cc1	19.4	5.1	-7.5	x	x	8.1
CCC(=O)Nc1ccc2c(c1)OC[C@@H](C)N(C(=O)c1cccnc1)C[C@H](C)[C@@H](OC)CN(C)C2=O	-6.7	2.9	-5.9	x	x	4.3
c1ccc(-c2csc3ncnc(NCC4COc5ccccc5O4)c23)cc1 (centres undefined)	51.5	x	37.0	41.8	34.5	16.1
O=C(C[C@@H]1C[C@@H]2c3cc(NC(=O)NC4CCCCC4)ccc3O[C@@H]2[C@@H](CO)O1)NCCc1ccccc1	-22.8	7.1	10.1	x	x	-8.4
